These results are taken from PubChem BioAssay.

The structures appear in SMILES notation. The list shows a part of the results. The source made the active and inactive calls. Unless noted, the rule behind the calls is not given here.

A short description of experiment [1]: cytotoxicity in PPC-1 cells, confirmation, cytotoxicity control for TRAIL apoptosis potentiator project, cell-based, ATP content luminescence (AID 1447;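 active = reconfirmed compounds whose average cytotoxicity reaches 50% or more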;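 note: 0% = DMSO-treated cells and 100% = wells holding medium but no cells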). To be noted: PPC-1 viability, ATPlite luminescence, overnight; at 5 µM; stronger effect = higher value. A general note: In ATP-based viability assays light output follows the ATP content of the culture.
Experiment [2] concerns the target Sentrin-specific protease 8 (Homo sapiens) (UniProt Q96LD8). The experiment can be described thus: SENP8 protease inhibitors, retest, confirmation, biochemical, luminescence, single concentration (AID 488912;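 active = mean inhibition across replicates above about 50%, limit read from the data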). As to conditions: Recombinant SENP8, Z-RLRGG-aminoluciferin luminescence, 60 min; at 12.5 µM; stronger effect = higher value.
The target of experiment [3] is Sentrin-specific protease 6 (Homo sapiens) (UniProt Q9GZR1). The experiment in a line: SENP6 protease inhibitors, confirmation, biochemical, luminescence, single concentration (AID 488915;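 active = mean inhibition above about 50% in the one-dose retest, limit read from the data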). As to conditions: recombinant SENP6, Z-RLRGG-aminoluciferin luminescence; at 12.5 µM; stronger effect = higher value.
Experiment [4] deals with Sentrin-specific protease 7 (Homo sapiens) (UniProt Q9BQF6). The experiment in a line: SENP7 protease inhibitors, retest, confirmation, biochemical, luminescence, single concentration (AID 488917;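 active = mean inhibition above about 50% in the one-dose retest, limit read from the data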). To be noted: recombinant SENP7, Z-RLRGG-aminoluciferin luminescence, 40 min; at 12.5 µM; stronger effect = higher value.
Another experiment deals with Caspase-3 (Homo sapiens) (UniProt P42574). The experiment in a line: caspase-3 protease inhibitors, confirmation, selectivity assay for SENP inhibitor project, biochemical, single concentration (AID 488918;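 active = mean inhibition above about 50%, limit read from the data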;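 note: plate controls were enzyme with DMSO for no effect and wells without caspase-3 for full effect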). As to conditions: purified caspase-3, Z-DEVD-aminoluciferin luminescence, 60 min; at 12.5 µM; stronger effect = higher value.
A short description of experiment [5]: luciferase luminescence interference by compounds, confirmation, artefact control for SENP inhibitor project, biochemical, single concentration, SENP8 reaction pre-completed (AID 488919;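 active = mean inhibition above about 50% when retested at one dose, limit read from the data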;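 note: plate controls were DMSO wells with completed reaction for no effect and substrate without enzyme for full effect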). As to conditions: Pre-incubated SENP8/Z-RLRGG-aminoluciferin, at 12.5 µM, stronger effect = higher value.
Experiment [6] deals with Tumor necrosis factor receptor superfamily member 10B (Homo sapiens) (UniProt O14763). The experiment can be described thus: caspase-8 TRAIL sensitization, hit retest, confirmation, cell-based, NB7+caspase-8, with/without TRAIL, luminescence panel (AID 651596; in the data active = activity above about 50%). As to conditions: NB7 neuroblastoma + caspase-8, TRAIL sensitization, luminescence viability, with TRAIL, mean of runs, at 10 µM, stronger effect = higher value.

Assay in experiment [7]: as above
To be noted: NB7 neuroblastoma + caspase-8, without TRAIL, luminescence viability, without TRAIL, mean of runs, at 10 µM.

A short description of experiment [8]: inhibition of Brca1/Bard1 split-luciferase complementation, confirmation, counter-screen for Mdm2/MdmX interaction inhibitor project, luminescence, single concentration (AID 504668). As to conditions: Brca1/Bard1 bimolecular luciferase complementation counterscreen, at 8 µM, stronger effect = higher value. Background: The purpose of a counterscreen is to sort out artefacts and off-target activity.

Experiment [9] is described as follows: Apaf-1 inhibitors, single-dose retest, confirmation, biochemical, fluorescence, DEVD-Rh110, 20 µM (AID 504614;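 active = mean inhibition of at least 40% at 20 µM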;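 note: plate controls were DMSO wells for no effect and DEVD-CHO caspase inhibitor control wells for full effect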). As to conditions: reconstituted apoptosome, caspase-3 DEVD-Rh110 fluorescence; at 20 µM; stronger effect = higher value.
Experiment [10] can be described thus: Rh110 fluorescence interference by putative Apaf-1 inhibitors, confirmation, artefact control for Apaf-1 inhibitor project, biochemical, 20 µM (AID 504615;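 active = signal rise of 40% or more at 20 µM, treated as a fluorescence artifact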). To be noted: quenched caspase reaction, at 20 µM, stronger effect = higher value.
A short description of experiment [11]: PMA/ionomycin-induced NF-kB reporter inhibitors, Jurkat retest, confirmation, T-cell NF-kB inhibitor project, cell-based, luminescence, single concentration (AID 435020;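 active = inhibition reaching about 45% at 4 µM in either replicate, limit read from the data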;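 note: plate controls were PMA/ionomycin stimulated DMSO wells for no effect and unstimulated DMSO wells for full effect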). As to conditions: Jurkat NF-kB luciferase, 16 h, at 4 µM, stronger effect = higher value.
Experiment [12] deals with Protein Mdm4 (Homo sapiens) + E3 ubiquitin-protein ligase Mdm2 (Homo sapiens) (UniProt O15151+Q00987). The experiment in a line: retested Mdm2-MdmX interaction blockers, confirmation, cell-based, luminescence, single concentration, set 2 (AID 504601;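 active = mean inhibition of the luminescence signal across two replicates at or above 26 percent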). To be noted: SaOS-2 split-luciferase Mdm2/MdmX complementation, at 8 µM, stronger effect = higher value.
Protein Mdm4 (Homo sapiens) + E3 ubiquitin-protein ligase Mdm2 (Homo sapiens), sequence (O15151 whole entry, looked up): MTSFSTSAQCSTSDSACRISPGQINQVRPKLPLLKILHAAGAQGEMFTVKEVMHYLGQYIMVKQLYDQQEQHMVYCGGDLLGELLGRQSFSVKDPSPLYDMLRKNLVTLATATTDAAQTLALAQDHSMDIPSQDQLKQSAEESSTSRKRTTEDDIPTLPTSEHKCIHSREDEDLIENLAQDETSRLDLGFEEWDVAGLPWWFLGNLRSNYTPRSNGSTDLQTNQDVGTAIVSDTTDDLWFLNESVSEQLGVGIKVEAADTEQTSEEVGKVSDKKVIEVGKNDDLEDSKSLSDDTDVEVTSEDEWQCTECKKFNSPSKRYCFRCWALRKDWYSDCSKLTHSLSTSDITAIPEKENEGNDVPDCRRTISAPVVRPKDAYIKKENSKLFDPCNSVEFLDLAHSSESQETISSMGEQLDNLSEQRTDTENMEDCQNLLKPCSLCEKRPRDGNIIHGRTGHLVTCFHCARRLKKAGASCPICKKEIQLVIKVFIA
Protein Mdm4 (Homo sapiens) + E3 ubiquitin-protein ligase Mdm2 (Homo sapiens), sequence (Q00987 whole entry, looked up): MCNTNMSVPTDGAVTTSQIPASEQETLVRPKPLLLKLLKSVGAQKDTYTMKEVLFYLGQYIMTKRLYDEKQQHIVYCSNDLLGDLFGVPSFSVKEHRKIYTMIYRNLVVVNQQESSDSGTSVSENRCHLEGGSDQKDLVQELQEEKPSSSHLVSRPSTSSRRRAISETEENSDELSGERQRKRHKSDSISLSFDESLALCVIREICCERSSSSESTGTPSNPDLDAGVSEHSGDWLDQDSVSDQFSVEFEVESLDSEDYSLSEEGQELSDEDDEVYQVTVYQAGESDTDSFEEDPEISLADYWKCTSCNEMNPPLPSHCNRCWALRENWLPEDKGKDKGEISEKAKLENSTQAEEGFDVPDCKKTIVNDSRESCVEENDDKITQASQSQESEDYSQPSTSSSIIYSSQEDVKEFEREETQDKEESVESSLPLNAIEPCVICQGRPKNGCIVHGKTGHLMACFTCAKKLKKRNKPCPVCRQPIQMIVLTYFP

Tumor necrosis factor receptor superfamily member 10B (Homo sapiens), sequence (O14763 whole entry, looked up): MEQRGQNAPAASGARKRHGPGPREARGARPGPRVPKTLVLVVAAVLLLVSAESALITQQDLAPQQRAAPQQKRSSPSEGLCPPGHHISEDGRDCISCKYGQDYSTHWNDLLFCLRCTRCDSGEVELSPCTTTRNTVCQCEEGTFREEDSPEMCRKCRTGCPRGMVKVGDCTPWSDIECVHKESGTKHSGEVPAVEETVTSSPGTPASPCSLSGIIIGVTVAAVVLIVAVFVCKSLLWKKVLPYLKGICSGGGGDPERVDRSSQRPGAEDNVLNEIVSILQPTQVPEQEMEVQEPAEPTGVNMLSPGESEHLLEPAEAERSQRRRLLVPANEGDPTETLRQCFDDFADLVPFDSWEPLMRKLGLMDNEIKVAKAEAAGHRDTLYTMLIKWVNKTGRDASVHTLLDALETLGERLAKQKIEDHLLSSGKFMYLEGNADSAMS
Sentrin-specific protease 6 (Homo sapiens), sequence (Q9GZR1 628-1112 limits assumed): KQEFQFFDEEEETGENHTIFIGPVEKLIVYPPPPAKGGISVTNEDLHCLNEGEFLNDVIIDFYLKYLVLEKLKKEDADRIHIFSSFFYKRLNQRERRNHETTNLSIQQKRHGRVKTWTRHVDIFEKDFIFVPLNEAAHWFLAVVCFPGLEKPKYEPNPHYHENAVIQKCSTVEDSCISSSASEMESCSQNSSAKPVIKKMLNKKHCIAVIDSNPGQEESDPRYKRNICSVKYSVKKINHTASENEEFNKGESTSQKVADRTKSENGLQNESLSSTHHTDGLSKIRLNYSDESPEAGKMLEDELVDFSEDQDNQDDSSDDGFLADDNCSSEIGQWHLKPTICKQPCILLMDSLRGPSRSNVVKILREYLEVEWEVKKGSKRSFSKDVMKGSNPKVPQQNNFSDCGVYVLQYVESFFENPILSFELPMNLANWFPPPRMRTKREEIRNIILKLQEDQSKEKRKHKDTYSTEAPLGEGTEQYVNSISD
Sentrin-specific protease 7 (Homo sapiens), sequence (Q9BQF6 706-1050 limits assumed): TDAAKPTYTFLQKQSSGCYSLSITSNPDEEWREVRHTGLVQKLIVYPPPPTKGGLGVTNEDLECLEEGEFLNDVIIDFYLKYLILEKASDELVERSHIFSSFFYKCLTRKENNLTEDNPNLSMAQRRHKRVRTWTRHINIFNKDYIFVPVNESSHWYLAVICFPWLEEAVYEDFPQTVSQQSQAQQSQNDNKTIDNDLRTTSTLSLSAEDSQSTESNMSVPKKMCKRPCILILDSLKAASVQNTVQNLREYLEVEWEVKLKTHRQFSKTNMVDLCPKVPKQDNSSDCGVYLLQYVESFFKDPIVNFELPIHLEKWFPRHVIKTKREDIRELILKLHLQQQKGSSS
Caspase-3 (Homo sapiens), sequence (P42574 28-227 limits assumed): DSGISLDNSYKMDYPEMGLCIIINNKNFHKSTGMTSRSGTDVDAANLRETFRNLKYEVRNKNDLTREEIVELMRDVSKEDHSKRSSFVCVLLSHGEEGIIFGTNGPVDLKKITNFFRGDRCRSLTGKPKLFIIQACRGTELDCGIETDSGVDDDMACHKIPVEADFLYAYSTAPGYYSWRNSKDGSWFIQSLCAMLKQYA
Sentrin-specific protease 8 (Homo sapiens), sequence (Q96LD8 whole entry, looked up): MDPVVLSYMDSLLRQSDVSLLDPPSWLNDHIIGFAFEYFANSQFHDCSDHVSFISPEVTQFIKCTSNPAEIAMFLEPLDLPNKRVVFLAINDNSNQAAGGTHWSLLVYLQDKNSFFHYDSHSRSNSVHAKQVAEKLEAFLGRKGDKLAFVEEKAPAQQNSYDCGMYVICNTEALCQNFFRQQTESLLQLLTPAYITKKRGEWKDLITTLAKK

Consider `COc1cccc(-c2nc3ccc(N4CCN(C)CC4)cc3[nH]2)c1`, for which the cytotoxicity in experiment [1] was 82.3% (active). Further, the inhibition – broadly, the change of the read-out against control, counted positive when it falls – in experiment [2] was 74.8% (active); in experiment [3] it was 67.2% (active); in [4] it was 88.2% (active); in the experiment with Caspase-3 (Homo sapiens) it was 87% (active); in [5], 25.4% (inactive). In addition, the activity amounted to 90.4% in experiment [6] and 87.8% in [7].

With `CCc1nc2ccccc2c(=O)n1-c1cccc(OC)c1`, in experiment [1], the cytotoxicity was -11.4% (inactive). With `CCOc1ccc(-c2cc(C)[n+](CCc3ccc(OC)c(OC)c3)c(-c3ccc(OCC)cc3)c2)cc1`, the inhibition in [8] was 35.8% (active). Same read-out and setting: for `CCOc1cccc(CNCCc2c(C)[nH]c3ccc(OC(F)(F)F)cc23)c1O` the value was 29.9% (active); for `COc1cc2c3c(c1OC)Oc1ccc(cc1)C[C@H]1c4c(cc(OC)c(OC)c4Oc4ccc(cc4)C[C@@H]3N(C)CC2)CCN1C`, 35.2% (active).

Turning to `Brc1ccc2c(c1)C(OC1CN3CCC1CC3)c1ccccc1CS2` (stereo not given), the inhibition in experiment [8] is 33.8% (active). Regarding `COc1ccc2c(c1)/C(=C/c1cnc[nH]1)C(=O)N2`, in [8], the inhibition is 32.2% (active).

As to `CNCC(O)c1cc(F)c(OCc2ccccc2)c(OCc2ccccc2)c1F` (stereo not given), in [9], the inhibition is 12.9% (inactive). The activation (fluorescence interference) in experiment [10] was 12.9% (inactive). Turning to `Cc1cc2ccccn2c1C(C[N+](=O)[O-])c1c(F)cccc1Cl` (stereo not given), the inhibition was 6.25% (inactive) in experiment [11], 33% (active) in experiment [12] and 29.6% (active) in experiment [8]. On to `C[C@]12CC[C@H](O)C[C@H]1CC[C@@H]1C2CC[C@]2(C)[C@@H](C3=CC(=O)OC3)[C@@H](O)C[C@]12O` (stereo not given in full), for which the inhibition in experiment [11] is -17.1% (inactive).

In the case of `CCn1nc(/C=C/c2ccccc2)nc2c(=O)n(C)c(=O)nc1-2`, the inhibition in experiment [8] was 24.6% (active). The same measure, in the same setting: the result for `Cc1cccc(-n2c(O)c(/C=C3/C(c4ccccc4)=Nc4ccccc43)c(=O)[nH]c2=O)c1` reads 35.8% (active). Same read-out and setting: the result for `CCn1nc(-c2ccccc2)nc2c(=O)n(C)c(=O)nc1-2` reads 23.3% (active).

Turning to `CCOC(=O)c1c(N)n(Cc2ccccc2)c2nc3ccccc3nc12`, in experiment [9], the inhibition was 12.5% (inactive). Besides, in experiment [10], the activation (fluorescence interference) is 5.83% (inactive). For the compound `COc1cc2c3cc1Oc1c(OC)c(OC)cc4c1[C@H](Cc1ccc(cc1)Oc1cc(ccc1O)C[C@H]3N(C)CC2)N(C)CC4`, in experiment [8], the inhibition was 29.8% (active). The same measure, in the same setting: for `O=Cc1cn(Cc2ccc(F)cc2Cl)c2ccccc12` the value was 35.1% (active). The same measure, in the same setting: the result for `Cc1cc(O)c2c(c1)C(=O)C13C(=C2O)C(=O)[C@H]2[C@@H](O)[C@@H]1[C@H]1[C@H](O)[C@@H]3C(=O)C3=C(O)c4c(O)cc(C)cc4C(=O)C312` (stereo not given in full) reads 29.6% (active).

Consider `CCOc1ccc(-c2cc(C)[n+](CCN(CC)CC)c(-c3ccc(OCC)cc3)c2)cc1`, for which the inhibition in experiment [11] was 21.7% (inactive). The activity was 62.5% in [6] and 59.2% in experiment [7]. In the case of `N#CC(C#N)=NNc1ccc(-n2ccc(C(F)(F)F)n2)cc1`, the inhibition in experiment [8] is 31.2% (active). Same read-out and setting: the result for `COc1cc2c(cc1OC)-c1c(OC)c(OC)c(OC)c3ccnc(c13)C2=O` reads 23.6% (active).

For the compound `C[C@@H]1O[C@@H](O[C@H]2C[C@@H](O)[C@]3(CO)[C@@H]4C(CC[C@]3(O)C2)[C@@]2(O)CC[C@H](C3COC(=O)C3)[C@@]2(C)C[C@H]4O)[C@H](O)[C@H](O)[C@H]1O` (stereo not given in full), the inhibition in [8] was 24.4% (active). With `CN(C)c1ccc(-[n+]2c(-c3ccccc3)cc(-c3ccccc3)cc2-c2ccccc2)cc1`, in experiment [8], the inhibition was 23.3% (active).
